# Bioassay records deposited in PubChem BioAssay by several laboratories.
# HIF-2a block – blocks HIF-2a reporter activity; inhibition, % at 18.8 µM; 360,000 tested, 0.72% active; AID 624352; 786-0 RCC cells HIF-2a reporter, luciferase luminescence, overnight;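 active = inhibition of the luminescence signal of 40% or more relative to plate controls, in a single-dose primary screen at 18.75 µM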
# Peg3 promoter – reduces Peg3 promoter-driven luciferase expression in HeLa | HeLa PEG-Prom luciferase reporter, luminescence, overnight | inhibition, % at 20 µM | 360,000 tested, 1.7% active;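 active = inhibition of at least 50% at 20 µM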
# Mdm2-MdmX inh – human Mdm2/MdmX binding inhibition; SaOS-2 split-luciferase Mdm2/MdmX complementation, luminescence; 330,000 tested, 3% active; inhibition, % at 8 µM; O15151+Q00987; AID 485346;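 active = inhibition of at least 50% at 8 µM in the primary screen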
# KKLEB tox – CF airway cell cytotoxicity counter-screen; activity change (cytotoxicity), % at 5 µM; AID 602141; 360,000 tested, 0.36% active; KKLEB CF airway cells viability, ATPlite luminescence, overnight; active compounds read low; cells stimulated with P. aeruginosa culture filtrate;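 active = corrected activity change at or below -50% at 5 µM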
# CF NFkB inh – inhibitors of cystic fibrosis induced NF-kB. 360,000 tested, 0.86% active. KKLEB NF-kB-GFP reporter, PAF-induced, GFP fluorescence overnight. inhibition, % at 5 µM;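 active = at least 50% inhibition at 5 µM, scaled per plate between neutral and stimulator controls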;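 note: PAF is a Pseudomonas aeruginosa culture filtrate used as stimulus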
# ABHD5-PLIN5 inh – blocks binding of human ABHD5 to perilipin-5; Q00G26+Q8WTS1; Split G. princeps luciferase complementation, luminescence, 4 h; inhibition, % at 4 µM; 360,000 tested, 0.78% active; AID 602281;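 active = inhibition above the mean inhibition across every tested compound plus 3 SD, cut at about 22% in these data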
# Target sequence (Q00G26 whole entry, looked up): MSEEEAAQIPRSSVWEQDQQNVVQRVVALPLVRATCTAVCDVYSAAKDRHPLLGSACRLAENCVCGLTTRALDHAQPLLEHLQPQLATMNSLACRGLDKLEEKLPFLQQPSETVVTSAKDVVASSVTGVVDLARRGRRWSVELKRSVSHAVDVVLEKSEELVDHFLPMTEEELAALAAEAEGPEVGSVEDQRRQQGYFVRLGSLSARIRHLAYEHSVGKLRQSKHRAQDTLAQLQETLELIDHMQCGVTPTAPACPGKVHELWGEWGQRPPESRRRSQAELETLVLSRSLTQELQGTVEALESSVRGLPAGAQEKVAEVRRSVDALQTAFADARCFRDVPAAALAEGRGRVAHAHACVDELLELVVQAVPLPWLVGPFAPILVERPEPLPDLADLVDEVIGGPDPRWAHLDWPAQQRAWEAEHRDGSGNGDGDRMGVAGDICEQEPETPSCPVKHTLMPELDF
# Target sequence (Q8WTS1 whole entry, looked up): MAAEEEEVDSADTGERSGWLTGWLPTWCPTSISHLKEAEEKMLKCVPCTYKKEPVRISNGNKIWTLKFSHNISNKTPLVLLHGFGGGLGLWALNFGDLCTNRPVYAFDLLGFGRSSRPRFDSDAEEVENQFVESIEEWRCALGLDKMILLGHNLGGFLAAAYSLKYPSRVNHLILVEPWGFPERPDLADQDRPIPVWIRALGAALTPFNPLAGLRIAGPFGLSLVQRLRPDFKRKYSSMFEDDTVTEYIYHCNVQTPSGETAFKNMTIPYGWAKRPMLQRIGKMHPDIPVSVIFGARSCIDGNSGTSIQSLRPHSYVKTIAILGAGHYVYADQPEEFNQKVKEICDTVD
# Mdm2 MdmX conf – confirmation of human Mdm2/MdmX interaction inhibitors | shares compounds with Mdm2-MdmX inh | Mdm2-MdmX binding, luminescent assay | 10,000 tested, 55% active | AID 489028 | inhibition, % at 8 µM; in the data active = inhibition above about 40%
# FLuc counter – counter-screen for Mdm2/MdmX inhibitors: full-length luciferase; SaOS-2 full-length luciferase counterscreen, luminescence; shares compounds with Mdm2-MdmX inh; inhibition, % at 8 µM; 6,200 tested, 77% active;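 active = mean inhibition at 8 µM reaching about 37%, which flags the compound as non-specific, limit read from the data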;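 note: p53-null SaOS-2 cells with luciferase driven by a doxycycline-inducible promoter; compound on cells about two nights before reading with doxycycline added after day one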
# Numbers stand for hits; 0 = inactive; - = no result shown; ! = not active in a repeat. Rows were chosen to be rich in hits. Some 4.6% of all compounds tested hit in one or more screens of this group.
SMILES,HIF-2a block,Peg3 promoter,Mdm2-MdmX inh,KKLEB tox,CF NFkB inh,ABHD5-PLIN5 inh,Mdm2 MdmX conf,FLuc counter
COC(=O)c1ccccc1NC1=C/C(=N\S(=O)(=O)c2ccc(C(=O)O)cc2)c2ccccc2C1=O,0,105,90,-62,97,0,68,0
C=CC[C@@H](CC(=O)N(CCO)Cc1ccccc1)C(=O)NC[C@H](OC(=O)[C@@H](CC=C)CC(=O)OC(C)(C)C)c1ccccc1,0,0,0,0,0,22,-,-
CCOc1ccccc1NC(=O)CCCc1nc2ccccc2c(=O)[nH]1,0,0,65,0,0,0,49,56
CCOC(=O)c1c(CN2CCN(C)CC2)n(-c2ccccc2)c2cc(Br)c(O)cc12,0,0,60.8,0,0,0,45.6,39.3
COc1ccc(/C=N/Nc2nnc(-c3ncc[nH]3)c3ccccc23)cc1,0,0,52,0,0,0,0,-
CN(C)CCCN(C(=O)CCc1ccccc1)c1nc2c(F)cccc2s1,0,0,0,0,0,0,-,-
CC(=O)c1ccc(-c2cnc3c(NC=O)cc(-c4ccc(C(=O)N5CCOCC5)cc4)cn23)cc1,0,0,-,0,0,0,-,-
CCN(CC)c1ccc(S(=O)(=O)N2CCCCC2)cc1NC(=O)CN1C(=O)NC2(CCCC2)C1=O,0,0,0,0,0,0,-,-
Cc1nc2c3cc(F)ccc3n(CCN3CCCCC3)c2s1,0,0,55.6,0,0,0,56.1,68.2
CC(=O)c1ccc2c(c1)C1C=CCC1C(c1cc3c(cc1Br)OCO3)N2 (configuration not stated),0,0,67,0,0,0,47,57
CCc1cc(=O)n2[nH]c(-c3ccccc3)c(-c3ccccc3)c2n1,0,0,58,0,0,0,45,52
COc1ccc(CCNCC(O)COc2cccc(Br)c2)cc1 (configuration not stated),0,74.2,0,0,0,0,-,-
N#CC(=C1C=CC(=NO)C(Cl)=C1)c1ccccc1,0,0,-,0,50,0,-,-
CCN(CC)c1ccc(N)cc1,0,0,80.1,0,0,0,0,-
O=S1(=O)C=C[C@H](COCc2ccccc2)N1,0,0,-,0,0,0,-,-
CC(=O)N1CCC(C(=O)N2c3ccccc3N=C(c3ccc(C(F)(F)F)cc3)C2C(=O)NC(C)(C)C)CC1 (configuration not stated),0,-,-,-,-,0,-,-
C/C(=N\NC(=O)CCCNc1ccc(C)cc1)c1ccccn1,0,0,62.3,0,0,0,55.2,47.0
CC(C)c1nc(SCC(=O)Nc2nc3c(s2)CCCC3)c2ccccc2n1,0,0,85,0,0,0,64,45
Cc1cc(C(=O)NC2CCCc3c2cnn3-c2cccc(C)c2C)no1 (configuration not stated),0,0,93.5,0,0,0,94.4,0
COC(=O)C1=C(C)N(Cc2ccccc2)C(=NCc2cccc(Cl)c2)N[C@H]1c1cccc(F)c1,0,104,100,-53,60,0,60,0
COc1ccc(N/C=C/C(=O)c2sc(-c3ccccc3)nc2C)cc1,0,0,58.7,0,0,0,0,98.5
CC(=O)/C(C#N)=C1\NC(=O)C(Cc2ccc(C)c(Cl)c2)S1 (configuration not stated),0,0,79,0,0,0,78,0
CCN(CC)C(=O)C1=C(C)N(CCC2=CCCCC2)C(=O)C(CC(=O)NCc2ccco2)C1 (configuration not stated),0,0,-,0,0,0,-,-
CCOC(=O)c1c(NC(=O)COc2cccc3c2CCN(CC)C3=O)sc2c1CCC2,0,0,60,0,0,0,0,-
COc1ccc(C2c3c(ncn(Cc4ccco4)c3=N)Oc3ccc4ccccc4c32)cc1 (configuration not stated),0,0,87.7,0,0,0,53.2,88.5
SMILES,HIF-2a block,Peg3 promoter,Mdm2-MdmX inh,KKLEB tox,CF NFkB inh,ABHD5-PLIN5 inh,Mdm2 MdmX conf,FLuc counter
Cc1ccc2nsnc2c1NC(=O)COc1ccccc1F,0,0,0,0,0,0,-,-
CCN1CCN(Cc2ccc(NC(=O)c3cc(NC(=O)N4CCNC4=O)cc(OC)c3)cc2C(F)(F)F)CC1,0,97!,76,0,0,0,50,68
CCCCCCSc1ccc([C@@H]2[C@@H]3C(=O)N(CC)C(=O)[C@@H]3[C@]3(C(=O)OC)CCCCN23)cc1,0,0,52,0,0,0,0,-
O=C(CCc1ccccc1)N1CCN(Cc2ccc(F)cc2Cl)CC1,0,0,0,0,0,0,-,-
CC[n+]1c(/C=C2/C=C(C)CC(C)(C)C2)sc2ccc(OC)cc21,0,0,54.2,0,0,0,0,57.4
COc1cc2cc(CN(CCc3ccccc3C)C(=S)NCCCN(C)C)c(=O)[nH]c2cc1OC,0,0,55,0,0,0,0,-
CCCCN(C(=O)c1cc(CN2C(=O)c3ccccc3C2=O)ccc1OC)c1c(N)n(CC(C)C)c(=O)[nH]c1=O,0,0,-,0,0,0,-,-
Cc1sc2ncnc(SCC(=O)N3CCCC(C(F)(F)F)C3)c2c1C (configuration not stated),0,0,0,0,0,0,-,-
O=C1CCCN1C(=O)CSc1ncnc2sccc12,0,0,0,0,0,0,-,-
CCCc1nc(SCC(=O)N2c3ccccc3CC2C)c2c(C)c(C)sc2n1 (configuration not stated),0,0,66,0,0,0,0,-
CC1C(c2ccccc2)OCCN1C(=S)NC(=O)c1ccccc1 (configuration not stated),0,0,-,0,0,0,-,-
O=S(=O)(Nc1ccc(F)cc1Cl)c1ccc(-c2cnc(C3CC3)o2)cc1,0,0,56,0,0,0,61,66
COc1ccc(N2C(c3ccsc3)=Cc3cc4c(cc3C2c2c[nH]c3ccccc23)OCO4)cc1 (configuration not stated),0,-,-,-,-,0,-,-
O=C(COc1ccc2c(-c3ccccc3)cc(=O)oc2c1)Nc1cccnc1,0,0,68,0,0,0,42,82
S=C(c1cccs1)N1CCN(c2ccccc2)CC1,0,0,-,0,0,0,-,-
O=C1NC(Cc2ccc(O)cc2)c2nc3ccc(Cl)cc3c(=O)n2-c2cc3ccccc3cc21 (configuration not stated),0,61,-,0,0,0,-,-
Cc1cccc(CNC(=O)c2sc(=O)n(Cc3ccc(S(C)(=O)=O)cc3)c2C)c1,0,0,-,0,0,0,-,-
CCN1CCN(Cc2ccc(NC(=O)c3cc(NC(=O)C4=NN(c5ccccc5)C(=O)C4)cc(OC)c3)cc2C(F)(F)F)CC1,0,0,0,0,0,0,-,-
Cc1ccc2oc(C(Cl)(Cl)Cl)cc(=O)c2c1,0,63,74,0,0,0,53,60
